Sfp inh: Sfp phosphopantetheinyl transferase inhibition. 310,000 tested, 3.5% active. Potency, µM, inactives show largest response in the series, negative = inhibition, most hits filed as inhibitors. Q9F4F7. Biochemical Sfp PPTase activity, qHTS;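 also: the enzyme is Sfp with the accession as filed and its product quenches rhodamine fluorescence; 0% = enzyme reaction without inhibitor and -100% = no enzyme wells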
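Step 1, compound plus 15 nM Sfp-PPTase, 15 min, room temperature. Step 2, add rhodamine-CoA (5 uM) and BHQ-2-YbbR (12.5 uM). Step 3, read 525/598 nm fluorescence at 0 and 30 min.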
RORgamma inh: ROR gamma (mouse) transcription inhibition; Drosophila S2 Gal4-RORgamma UAS-luciferase reporter, 20 h; Potency, µM (series often up to 53.6 µM), for the others: at the top dose activity change, negative = inhibition, actives largely listed as inhibitors; 310,000 tested, 5.4% active; P51450; also: % is scaled to controls: 0 for no effect and ±100 for the full control effect; nearly all actives have a fitted effect of over 60% in size
Target sequence (P51450 whole entry, looked up, the tested form may be a part): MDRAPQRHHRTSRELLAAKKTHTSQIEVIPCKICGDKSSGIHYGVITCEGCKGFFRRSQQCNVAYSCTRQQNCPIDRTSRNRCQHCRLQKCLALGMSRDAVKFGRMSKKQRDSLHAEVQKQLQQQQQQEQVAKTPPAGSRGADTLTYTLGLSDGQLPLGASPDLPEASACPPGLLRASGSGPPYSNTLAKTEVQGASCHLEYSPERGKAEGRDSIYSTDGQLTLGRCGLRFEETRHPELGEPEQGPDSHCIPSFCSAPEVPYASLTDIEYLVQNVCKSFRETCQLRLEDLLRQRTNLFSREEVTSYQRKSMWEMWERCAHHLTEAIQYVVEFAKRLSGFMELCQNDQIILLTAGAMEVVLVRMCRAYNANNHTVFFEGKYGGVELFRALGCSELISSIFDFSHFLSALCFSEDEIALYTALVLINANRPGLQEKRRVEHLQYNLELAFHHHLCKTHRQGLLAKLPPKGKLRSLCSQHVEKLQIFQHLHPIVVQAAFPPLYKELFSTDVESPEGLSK
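ROR gamma transcriptional activity was tracked as Gal4-UAS luciferase output in stably transfected Drosophila Schneider cells, with compound added 1 hr before 700 uM copper sulfate induction and a 20 hr ambient-temperature incubation.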
ClpP mod: qHTS Assay for Activators of ClpP; ATP-dependent Clp protease proteolytic subunit (Bacillus subtilis (strain 168)), P80244; purified B. subtilis ClpP, FRET peptide cleavage, 20 min; Potency, µM (series often up to 57.5 µM), for inactives: at the highest dose activity change, negative = active; 340,000 tested, 1.9% active; AID 651965, 2013; active = well fitted falling curve with a large enough effect; inconclusive = small, poorly fitted or top-dose-only effect; inactive = no such curve, though single readings can be large or run the other way; also: the source files actives as falling curves though it sought activators and does not explain the sign; nearly all actives have a fitted effect of over 65% in size
Target sequence (P80244 whole entry, looked up): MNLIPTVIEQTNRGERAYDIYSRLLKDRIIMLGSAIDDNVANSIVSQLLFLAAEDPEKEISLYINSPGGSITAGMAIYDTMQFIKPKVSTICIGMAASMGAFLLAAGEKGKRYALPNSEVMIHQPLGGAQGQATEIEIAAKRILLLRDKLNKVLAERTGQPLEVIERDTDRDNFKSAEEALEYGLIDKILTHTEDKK
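Buffer: 100 mM Tris/HCl pH8, 100 mM KCl, 0.05% low protease BSA, 2.5% glycerol, 0.01% Tween-20. ClpP 10 microg/mL final; 20 min RT; delta FRET normalized to ADEP and DMSO controls.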
Epigenetic reg: regulators of epigenetic silencing causing reporter derepression in mouse cells; murine LDR cells, GFP reporter derepression, 30 h; Potency, µM (highest dose often 53.9 µM), without a hit: at the top dose GFP activation, actives largely listed as activators; 280,000 tested, 0.2% active; AID 1865; also: % of control where 0% means no effect; nearly all actives have a fitted effect of over 60% in size
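GFP-positive cell count by laser-scanning cytometry (objects 20–120 um) after 30 h, 37 C compound exposure of murine LDR cells; reporter is CMV-GFP integrated at a silenced locus, inducible by HDAC or DNMT inhibitors.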
PINK1 expr mod: modulators of PINK1 expression; Potency, µM (doses to about 76.6 µM), without a hit: top-dose activation (PINK1 increase), usual class: activators; AID 624263; PINK1 immunofluorescence, high-content cytometry, 24 h; 410,000 tested, 0.2% active; active = well fitted activation curve with a large enough effect; inconclusive = small, poorly fitted or top-dose-only effect; cell line not stated here; also: % of control where 0% means no effect; nearly all actives have a fitted effect of over 65% in size
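Stable cell line, 250 cells/well, 12 h attachment; compounds pinned at 5 concentrations, 24 h; CCCP control. Fixed with nuclear dye, primary antibodies 12 h at 10 degrees C, secondary plus cell stain; laser-scanning cytometer read.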
Gal4-VP16 FLuc: inhibits Gal4-VP16 luciferase reporter, ROR gamma counter-screen | AID 2546 | Drosophila S2 Gal4-VP16 UAS-luciferase, luminescence, 20 h | 310,000 tested, 3.5% active | Potency, µM (titrated, usually from 53.6 µM), for inactives: top-dose activity, negative = inhibition, most hits filed as inhibitors;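 also: Gal4-VP16 expression switched on by copper sulfate through the metallothionein promoter; % is scaled to controls: 0 for no effect and ±100 for the full control effect; nearly all actives have a fitted effect of over 50% in size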
Active calls of the source: *; ? = inconclusive; / = no result given; ! = not active in a repeat; [ ] = remark or other dose. A selection: hits, their analogues and other compounds. The true share with any hit is near 8.1%. Unless noted, calls follow the shape of the dose curve; as a rule, active = well fitted curve in the direction sought with a large enough effect; inconclusive = small, poorly fitted or top-dose-only effect, or another doubt; inactive = no such curve, though single readings can be large; an effect the other way counts as inactive or inconclusive. Potency is read from the fitted curve at half-maximal effect.

SMILES	Sfp inh	RORgamma inh	ClpP mod	Epigenetic reg	PINK1 expr mod	Gal4-VP16 FLuc
N#Cc1c(-c2cccc(Br)c2)cc(-c2cccnc2)nc1N	-13.8%	?	31.6µM*	?	?	?
O=C(OCCCCN1C(=O)c2ccccc2C1=O)c1n[nH]c2ccccc12	-20.6%	-110.4%	-5.1%	-2.8%	-3.9%	31.6µM*
CCOC(=O)c1cc(-c2ccc(F)cc2)n(CCC(=O)Nc2nc3cc(C)c(C)cc3s2)c1C	/	/	0.1%	0.0%	-0.4%	/
CCOc1ccc(NC(=O)N(Cc2cn(CC)c3ccccc23)C2CCCCCC2)cc1	/	/	-7.4%	0.2%	2.8%	/
COCCN(C(=S)Nc1c(C)cc(C)cc1C)C(C)c1cccnc1 (centres undefined)	11.2µM*	?	-0.3%	0.0%	0.8%	-4.8%
Cc1cc(OCC(=O)N2CCN(c3cccc(Cl)c3)CC2)c2c(C)c(C)c(=O)oc2c1	39.8µM*	17.3%	-3.7%	/	-1.6%	2.5%
COc1ccc(S(=O)(=O)Nc2cc(SCC(=O)O)c(O)c3ccccc23)cc1	7.08µM*	?	35.5%	/	6.6%	-20.7%
CCn1c(NCCCO)nc2c(c1=O)C(C)(CC)Cc1ccccc1-2 (centres undefined)	-7.2%	17.6%	-5.2%	-1.7%	2.9%	-2.6%
CCOC(=O)Cn1nc(-c2ccccc2)c2ccccc2c1=O	20.1%	4.7%	-1.7%	-1.0%	-1.8%[38.3 µM]	3.3%
COc1ccc(-c2c(C#Cc3ccsc3)c3cc(Br)ccc3n2C)cc1	/	/	4.2%	/	3.5%	/
O=C(NC(=S)N1CCN(C/C=C/c2ccccc2)CC1)c1ccc(F)cc1	3.2%	0.282µM*	-1.4%	-0.3%	6.0%	0.631µM*
Cc1cc(C)n2cc(CSc3nncn3C)nc2n1	-8.3%	0.2%	/	-0.1%	2.2%	2.9%
COc1ccc2c(CC(=O)NCCN3C(=O)S/C(=C\c4cccnc4)C3=O)coc2c1	-13.2%	-33.0%	12.6µM*	-1.5%	1.4%	-19.5%
COc1ccccc1C(=O)Nc1nc2ccccc2[nH]1	0.2%	0.251µM*	/	/	-0.1%	0.501µM*
O=C1C2C3C=CC(C3)C2C(=O)N1c1ccc(Cc2ccncc2)cc1 (centres undefined)	9.7%	-25.0%	-2.4%	-2.1%	-0.3%	22.4µM*
CC(C)(C)NC(=S)NCc1ccc2c(c1)OCO2	17.7%	11.2µM*	-0.4%	0.1%	-1.4%	?
CSc1ccc(CCNC(=O)C2CCN(c3ncnc4c3nc3n4CCCCC3)CC2)cc1	/	/	-4.0%	-0.4%	0.4%	/
Cc1ccccc1NC(=O)c1cnc2sc(N3CCCC3)nn2c1=O	/	/	-0.1%	0.0%	0.7%	/
Cc1cccc(NC(=O)C(=O)NCC(c2cccnc2)N2CCOCC2)c1 (centres undefined)	/	/	-1.1%	2.8%	1.3%	/
COc1ccc(NC(=O)CCc2nnc3n(C)c(=O)c4sccc4n23)cc1Cl	/	/	-0.9%	-1.0%	3.5%	/
O=C(NNS(=O)(=O)c1ccc([N+](=O)[O-])cc1)C(=O)Nc1cccc(C(=O)O)c1	39.8µM*	-37.7%	-10.8%	/	-0.9%	10.3%
Cc1cc(O)cc2c1O[C@](C)(CCC(=O)O)CC2	/	/	0.3%	/	3.2%	/
NC(=O)CCn1cnc2ccccc21	18.0%	1.6%	/	1.2%	-1.0%	7.2%
CCOc1ccccc1NC(=O)Cn1nc(-c2ccco2)ccc1=O	-6.1%	3.1%	/	/	1.8%	-8.9%
O=C(CCCn1c(=O)c2sccc2n(Cc2cccc(Cl)c2)c1=O)NCc1ccc2c(c1)OCO2	/	/	-3.3%	-0.1%	-0.7%	/
SMILES	Sfp inh	RORgamma inh	ClpP mod	Epigenetic reg	PINK1 expr mod	Gal4-VP16 FLuc
CC(C)(C)NC(=O)c1cccc(NC(=O)Cc2cccs2)c1	14.4%	18.9%	35.5µM*	-1.8%	1.8%	-0.6%
COc1cc(OC)cc(C(=O)NC(=S)NCCc2ccccc2)c1	26.8%	0.708µM*	1.4%	-1.6%	2.5%[38.3 µM]	0.631µM*
Cc1ccc(Cn2cc(S(=O)(=O)c3ccccc3)c(=O)c3cc(F)c(N4CCOCC4)cc32)cc1	/	/	?	-0.4%	0.7%	/
FC(F)(F)c1n[nH]c(=S)n1/N=C/c1ccco1	-25.2%	-13.8%	-0.2%	1.0%	1.0%	11.7%
O=C(c1cccnc1)N1CCN(C/C=C/c2ccccc2)CC1	18.7%	22.4%	1.3%	-1.3%	0.7%	3.7%
Cc1cccc(C)c1NC(=S)NCCSc1ccc(Cl)cc1	23.9%	2.51µM*	/	0.0%	6.7%	?
Oc1ccc(-c2cnns2)c(O)c1	56.2µM*	?	-5.7%	-1.6%	1.3%	?
S=c1[nH]c(-c2ccccc2)cn1/N=C/c1ccncc1	79.4µM*	6.31µM*	/	-0.3%	-1.5%	-13.8%
CNC(=S)NNC(=O)c1ccc(=O)n(Cc2cccc(C(F)(F)F)c2)c1	22.1%	?	/	12.3%	0.6%	-8.3%
COc1cc(C2NC(C(=O)O)Cc3c2[nH]c2ccccc32)cc(OC)c1OC (centres undefined)	70.8µM*!	?	-6.6%	6.8%[10.1 µM]	5.9%[38.3 µM]	-0.1%[10 µM]
O=[N+]([O-])c1cccc(-c2ccc(/C=N/NC(=S)Nc3ccccc3)o2)c1	-21.9%	0.0891µM*	2.0%	17.4%	?	2.51µM*
CCN1CCc2c(OCC(=O)N3N=C(c4cccs4)CC3c3ccc(F)cc3)cccc2C1=O (centres undefined)	?	17.0%	7.94µM*	-1.0%	0.2%	-11.8%
COc1ccc(-c2n[nH]c(=S)n2-c2ccc(C)cc2C)cc1	-4.1%	2.82µM*	-29.8%	/	0.5%	5.01µM*
O=C(c1cccn2c(=O)c3cc(Cl)ccc3nc12)N1CCN(Cc2ccc3c(c2)OCO3)CC1	-2.2%	-35.9%	-17.3%	-1.1%	-0.8%[38.3 µM]	-5.6%[0.365 µM]
OC(CNCc1ccc(Cl)cc1)(c1ccccc1)c1ccc(F)cc1 (centres undefined)	-10.7%	?	/	9.0%	14.1%	11.2µM*
C#CCCCO/N=C1/[C@H]2O[C@@H]2[C@@H](O)[C@H]2[C@H]1CCn1c(=O)n(-c3ccccc3)c(=O)n12	8.9%	-5.3%[10 µM]	/	0.0%[10.1 µM]	/	13.4%[10 µM]
Cc1ccsc1/C=N/NC(=O)c1nnn(-c2nonc2N)c1-c1ccc2c(c1)OCO2	4.0%	10µM*	-5.4%	/	2.4%	?
[O-]/C(=C(\C(=S)NCc1ccco1)[n+]1ccccc1)c1ccccc1Br	12.6µM*	22.4µM*	-2.9%	-1.1%	-2.0%	10.1%
COc1ccc(C2CC(c3ccccc3)=NN2c2ccc(Cl)c(C(=O)O)c2)cc1 (centres undefined)	56.2µM*	-12.4%	/	-5.4%	-0.5%	-11.3%
O=C(C1CC(=O)N(c2ccccc2)C1)N1CCCCCC1 (centres undefined)	22.9%	-8.6%	0.3%	/	0.2%	18.3%
S=C(c1ccc(N2CCCC2)cc1)N1CCCCC1	7.6%	8.91µM*	-0.6%	-1.1%	-1.2%	?
COc1ccc(-c2cc(C(F)(F)F)nc(NC3CCCC3)n2)cc1OC	18.5%	26.8%	35.5µM*	-0.8%	?	-7.5%
Cc1ccc(S(=O)(=O)NNc2ccccc2)cc1	31.6µM*	0.8%	-0.7%	-0.1%	8.1%[38.3 µM]	-1.1%
CC(C)=NN/C(N)=N/C(=S)Nc1ccc(C)cc1	-70.8%	?	1.6%	-1.3%	5.4%	3.4%
